In the supplement of paper PMC10849652:
Targets with a hit are over-represented here; the source holds about 7,900 in all. About 0.6% of all pairs of compound and target were hits. Values without a mark were called inactive.

How the values were obtained:
Experiment in all cases: log2 fold change, soluble protein after heating vs DMSO (PISA); higher = thermal stabilisation; K562 cells, 10 uM, 30 min; active = over 0.2 and 3.5 SD of the protein, either way, in both replicates (recomputed)
[1] = compound: CS(=O)(=O)c1ccc(-c2cnc(N)c(C(=O)Nc3ccccc3)n2)cc1
Procedure, shortened: (§1)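 Quantification of soluble protein used TMTpro 16plex LC-MS/MS, with channel sums equalised. Samples were the supernatant after 21,000xg for 90 min of pooled aliquots from K562 cells (2×10^6 cells/mL) treated with 10 μM compound for 30 min, heated for 3 min over 48°C-58°C, and extracted in PBS with 0.5% NP-40 at 4°C. Values, from duplicates, describe thermal stability against control samples on a log2 fold-change scale.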

crizotinib = compound: C[C@@H](Oc1cc(-c2cnn(C3CCNCC3)c2)cnc1N)c1c(Cl)ccc(F)c1Cl [crizotinib]
Procedure, shortened: as §1

[2] = compound: C[C@@H]1COCCN1C2=NC(=NC(=C2)C3(CC3)S(=O)(=O)C)C4=C5C=CNC5=CC=C4
Procedure, shortened: as §1

[3] = compound: C[C@H](C1=CC=C(C=C1)C(=O)NC2=C3C=CNC3=NC=C2)N
Procedure, shortened: as §1

duvelisib = compound: C[C@H](Nc1ncnc2nc[nH]c12)c1cc2cccc(Cl)c2c(=O)n1-c1ccccc1 [duvelisib]
Procedure, shortened: as §1

gandotinib = compound: Cc1cc(Nc2cc(CN3CCOCC3)c3nc(C)c(Cc4ccc(Cl)cc4F)n3n2)n[nH]1 [gandotinib]
Procedure, shortened: as §1

tozasertib = compound: Cc1cc(Nc2cc(N3CCN(C)CC3)nc(Sc3ccc(NC(=O)C4CC4)cc3)n2)n[nH]1 [tozasertib]
Procedure, shortened: as §1

[4] = compound: Cc1cc(SCc2sc(-c3ccc(C(F)(F)F)cc3)nc2C)ccc1OCC(=O)O
Procedure, shortened: as §1

doramapimod = compound: Cc1ccc(-n2nc(C(C)(C)C)cc2NC(=O)Nc2ccc(OCCN3CCOCC3)c3ccccc23)cc1 [doramapimod]
Procedure, shortened: as §1

ispinesib = compound: Cc1ccc(C(=O)N(CCCN)[C@@H](c2nc3cc(Cl)ccc3c(=O)n2Cc2ccccc2)C(C)C)cc1 [ispinesib]
Procedure, shortened: as §1

UniProt O95379, sequence (O95379 whole entry, looked up): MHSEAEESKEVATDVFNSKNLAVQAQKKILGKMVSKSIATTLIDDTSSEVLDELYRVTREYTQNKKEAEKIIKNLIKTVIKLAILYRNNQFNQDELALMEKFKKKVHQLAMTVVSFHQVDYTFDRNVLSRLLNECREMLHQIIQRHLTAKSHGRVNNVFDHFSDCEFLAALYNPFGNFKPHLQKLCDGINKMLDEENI
UniProt Q9NQH7, sequence (Q9NQH7 whole entry, looked up): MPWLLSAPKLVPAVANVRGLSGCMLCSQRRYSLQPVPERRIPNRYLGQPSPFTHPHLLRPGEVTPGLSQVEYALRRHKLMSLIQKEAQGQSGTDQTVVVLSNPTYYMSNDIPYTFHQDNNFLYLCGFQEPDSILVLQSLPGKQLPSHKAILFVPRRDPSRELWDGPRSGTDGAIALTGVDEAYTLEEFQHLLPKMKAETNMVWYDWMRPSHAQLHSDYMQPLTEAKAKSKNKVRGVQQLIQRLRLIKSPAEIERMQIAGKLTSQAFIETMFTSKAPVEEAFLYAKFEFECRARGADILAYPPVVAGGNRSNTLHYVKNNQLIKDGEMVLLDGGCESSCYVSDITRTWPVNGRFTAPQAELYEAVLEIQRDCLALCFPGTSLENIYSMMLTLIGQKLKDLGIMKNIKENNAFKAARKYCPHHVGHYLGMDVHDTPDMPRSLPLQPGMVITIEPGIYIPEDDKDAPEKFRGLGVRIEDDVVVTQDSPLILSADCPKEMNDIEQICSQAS
UniProt Q9H267, sequence (Q9H267 whole entry, looked up): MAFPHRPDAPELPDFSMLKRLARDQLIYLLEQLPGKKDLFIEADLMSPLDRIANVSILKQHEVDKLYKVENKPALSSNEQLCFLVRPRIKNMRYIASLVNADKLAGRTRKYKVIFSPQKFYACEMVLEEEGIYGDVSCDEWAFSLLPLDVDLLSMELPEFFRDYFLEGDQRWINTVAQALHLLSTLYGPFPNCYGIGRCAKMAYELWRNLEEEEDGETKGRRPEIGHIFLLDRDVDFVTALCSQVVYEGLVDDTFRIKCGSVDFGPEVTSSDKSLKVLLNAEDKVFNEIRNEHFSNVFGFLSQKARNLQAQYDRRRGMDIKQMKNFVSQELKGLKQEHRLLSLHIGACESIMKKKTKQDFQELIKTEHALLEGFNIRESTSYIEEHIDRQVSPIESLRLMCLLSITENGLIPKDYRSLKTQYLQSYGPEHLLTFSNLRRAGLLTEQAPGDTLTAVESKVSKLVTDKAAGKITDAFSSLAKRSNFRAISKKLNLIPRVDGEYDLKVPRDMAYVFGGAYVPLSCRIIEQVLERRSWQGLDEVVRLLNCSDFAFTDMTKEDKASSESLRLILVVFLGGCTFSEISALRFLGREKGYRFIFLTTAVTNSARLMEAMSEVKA
UniProt Q9BTX3, sequence (Q9BTX3 whole entry, looked up): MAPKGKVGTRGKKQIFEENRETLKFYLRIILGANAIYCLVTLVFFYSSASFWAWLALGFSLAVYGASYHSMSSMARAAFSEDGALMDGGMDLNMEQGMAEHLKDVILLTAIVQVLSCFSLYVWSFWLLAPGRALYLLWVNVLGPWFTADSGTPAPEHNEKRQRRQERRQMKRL
UniProt O00258, sequence (O00258 whole entry, looked up): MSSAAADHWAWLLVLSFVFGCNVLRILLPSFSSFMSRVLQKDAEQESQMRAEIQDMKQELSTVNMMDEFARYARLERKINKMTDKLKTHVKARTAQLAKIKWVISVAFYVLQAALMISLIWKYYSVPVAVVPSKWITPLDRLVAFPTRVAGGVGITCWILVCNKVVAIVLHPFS
UniProt Q86SZ2, sequence (Q86SZ2 whole entry, looked up): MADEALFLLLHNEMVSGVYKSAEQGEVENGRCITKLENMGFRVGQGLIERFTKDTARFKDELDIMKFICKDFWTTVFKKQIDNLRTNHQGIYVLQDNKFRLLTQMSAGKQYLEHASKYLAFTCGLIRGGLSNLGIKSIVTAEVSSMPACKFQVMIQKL
UniProt O60763, sequence (O60763 whole entry, looked up): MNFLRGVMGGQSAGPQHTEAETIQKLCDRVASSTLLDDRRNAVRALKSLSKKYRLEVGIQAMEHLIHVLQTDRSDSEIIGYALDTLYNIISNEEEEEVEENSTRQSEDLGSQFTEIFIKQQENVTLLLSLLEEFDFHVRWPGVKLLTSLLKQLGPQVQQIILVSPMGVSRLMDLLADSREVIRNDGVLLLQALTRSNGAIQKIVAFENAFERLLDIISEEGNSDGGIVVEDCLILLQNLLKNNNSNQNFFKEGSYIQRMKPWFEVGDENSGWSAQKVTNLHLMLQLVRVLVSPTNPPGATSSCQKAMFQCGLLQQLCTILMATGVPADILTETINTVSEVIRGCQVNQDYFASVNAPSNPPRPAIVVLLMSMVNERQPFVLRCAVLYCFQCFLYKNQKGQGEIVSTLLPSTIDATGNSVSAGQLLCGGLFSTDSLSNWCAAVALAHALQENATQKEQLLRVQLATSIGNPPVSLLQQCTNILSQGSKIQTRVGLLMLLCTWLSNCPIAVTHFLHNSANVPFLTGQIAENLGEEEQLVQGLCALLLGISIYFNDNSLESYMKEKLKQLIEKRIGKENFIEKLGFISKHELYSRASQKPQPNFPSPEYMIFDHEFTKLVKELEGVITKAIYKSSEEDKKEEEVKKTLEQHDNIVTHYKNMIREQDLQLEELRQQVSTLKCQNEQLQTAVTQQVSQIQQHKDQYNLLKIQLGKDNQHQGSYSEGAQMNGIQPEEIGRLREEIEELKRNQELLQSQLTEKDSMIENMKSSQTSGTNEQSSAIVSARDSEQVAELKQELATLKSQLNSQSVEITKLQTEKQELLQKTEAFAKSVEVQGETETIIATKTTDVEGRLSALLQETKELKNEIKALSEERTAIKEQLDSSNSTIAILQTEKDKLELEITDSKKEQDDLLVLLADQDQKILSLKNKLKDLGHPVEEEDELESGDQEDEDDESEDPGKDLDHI
UniProt Q7Z392, sequence (Q7Z392 whole entry, looked up): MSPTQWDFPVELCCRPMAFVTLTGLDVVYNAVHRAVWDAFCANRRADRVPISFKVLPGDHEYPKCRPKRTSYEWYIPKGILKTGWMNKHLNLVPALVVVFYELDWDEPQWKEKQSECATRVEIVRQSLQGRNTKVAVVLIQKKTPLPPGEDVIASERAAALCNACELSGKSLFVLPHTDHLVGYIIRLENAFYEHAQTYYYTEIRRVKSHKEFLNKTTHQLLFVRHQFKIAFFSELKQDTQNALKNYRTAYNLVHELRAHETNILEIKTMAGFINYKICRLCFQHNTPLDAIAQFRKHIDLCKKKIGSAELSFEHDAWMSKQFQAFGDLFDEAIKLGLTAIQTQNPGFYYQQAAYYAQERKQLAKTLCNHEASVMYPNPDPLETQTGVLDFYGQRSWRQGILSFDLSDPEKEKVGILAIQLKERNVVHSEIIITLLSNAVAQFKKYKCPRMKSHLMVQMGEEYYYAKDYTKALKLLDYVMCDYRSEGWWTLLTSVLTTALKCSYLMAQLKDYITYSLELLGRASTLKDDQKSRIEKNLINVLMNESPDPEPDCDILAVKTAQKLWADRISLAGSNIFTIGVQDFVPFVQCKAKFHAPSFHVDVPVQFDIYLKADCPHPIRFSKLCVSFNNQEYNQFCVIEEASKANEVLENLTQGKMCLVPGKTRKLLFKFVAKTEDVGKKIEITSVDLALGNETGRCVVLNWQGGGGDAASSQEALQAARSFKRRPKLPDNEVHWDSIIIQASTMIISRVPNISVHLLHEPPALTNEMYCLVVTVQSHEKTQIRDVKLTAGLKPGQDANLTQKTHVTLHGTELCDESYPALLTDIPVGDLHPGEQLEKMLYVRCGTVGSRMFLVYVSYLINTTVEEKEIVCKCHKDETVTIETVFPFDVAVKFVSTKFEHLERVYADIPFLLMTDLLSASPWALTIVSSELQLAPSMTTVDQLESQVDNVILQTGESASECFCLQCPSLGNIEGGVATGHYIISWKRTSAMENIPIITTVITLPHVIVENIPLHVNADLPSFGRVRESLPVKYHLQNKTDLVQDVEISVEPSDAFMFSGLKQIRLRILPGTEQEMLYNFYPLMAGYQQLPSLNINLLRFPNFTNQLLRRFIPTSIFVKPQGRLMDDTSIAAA
UniProt Q7Z3J2, sequence (Q7Z3J2 whole entry, looked up): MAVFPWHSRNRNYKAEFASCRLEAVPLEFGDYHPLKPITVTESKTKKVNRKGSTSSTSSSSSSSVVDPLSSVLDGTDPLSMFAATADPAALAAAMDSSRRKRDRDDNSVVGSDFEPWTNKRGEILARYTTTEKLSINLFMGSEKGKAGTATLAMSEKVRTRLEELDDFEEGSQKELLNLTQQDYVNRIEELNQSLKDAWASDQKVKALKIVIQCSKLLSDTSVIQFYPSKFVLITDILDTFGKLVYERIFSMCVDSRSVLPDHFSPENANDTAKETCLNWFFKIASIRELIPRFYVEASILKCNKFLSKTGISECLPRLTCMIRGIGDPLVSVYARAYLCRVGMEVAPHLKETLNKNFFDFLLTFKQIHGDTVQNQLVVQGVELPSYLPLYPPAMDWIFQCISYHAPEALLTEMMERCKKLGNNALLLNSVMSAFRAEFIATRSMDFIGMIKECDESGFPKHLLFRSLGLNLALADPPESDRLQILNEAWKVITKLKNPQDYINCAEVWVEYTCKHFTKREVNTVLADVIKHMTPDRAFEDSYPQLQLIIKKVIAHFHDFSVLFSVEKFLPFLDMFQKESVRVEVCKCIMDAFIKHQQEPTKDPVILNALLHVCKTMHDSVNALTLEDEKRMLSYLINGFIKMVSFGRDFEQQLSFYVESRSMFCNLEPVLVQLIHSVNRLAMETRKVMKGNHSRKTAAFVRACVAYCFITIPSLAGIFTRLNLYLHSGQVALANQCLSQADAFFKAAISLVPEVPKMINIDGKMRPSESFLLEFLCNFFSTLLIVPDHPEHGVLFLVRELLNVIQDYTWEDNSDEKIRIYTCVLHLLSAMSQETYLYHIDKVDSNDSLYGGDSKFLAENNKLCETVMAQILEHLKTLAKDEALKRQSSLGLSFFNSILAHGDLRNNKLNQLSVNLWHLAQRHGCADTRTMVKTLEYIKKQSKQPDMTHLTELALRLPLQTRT

Target | log2 fold change [1] | log2 fold change (crizotinib) | log2 fold change [2] | log2 fold change [3] | log2 fold change (duvelisib) | log2 fold change (gandotinib) | log2 fold change (tozasertib) | log2 fold change [4] | log2 fold change (doramapimod) | log2 fold change (ispinesib)
VPS33B (UniProt Q9H267) | 0.05 | -0.182 | -0.022 | 0.063 | -0.004 | -0.114 | 0.012 | 0.085 | -0.01 | -0.149
VPS41 (UniProt P49754) | 0.003 | -0.213 | -0.009 | 0.03 | 0.008 | -0.117 | 0.01 | 0.046 | 0.034 | -0.138
VRK2 (UniProt Q86Y07) | 0.048 | -0.16 | 0.015 | 0.472 (active) | -0.01 | -0.08 | -0.057 | 0.012 | 0.026 | -0.115
TMEM63B (UniProt Q5T3F8) | -0.127 | 0.045 | -0.042 | -0.014 | -0.085 | -0.028 | -0.007 | 0.015 | -0.047 | -0.312 (active)
USO1 isoform 2 (UniProt O60763) | 0.001 | -0.031 | 0.05 | -0.068 | -0.023 | -0.062 | 0.029 | 0.052 | -0.019 | 0.012
USP14 (UniProt P54578) | 0.006 | -0.023 | 0.082 | -0.037 | 0.067 | -0.078 | -0.002 | 0.076 | 0.002 | 0.017
TMEM184C (UniProt Q9NVA4) | 0.117 | -0.267 | 0.019 | -0.049 | -0.046 | -0.038 | 0.046 | 0.036 | 0.019 | -0.365 (active)
USP34 (UniProt Q70CQ2) | -0.049 | -0.142 | 0.046 | 0.051 | 0.078 | -0.131 | 0.061 | 0.118 | -0.006 | -0.007
TMEM192 (UniProt Q8IY95) | 0.074 | -0.45 (active) | 0.043 | 0.04 | 0.026 | 0.059 | -0.008 | -0.022 | 0.024 | -0.318 (active)
UHRF1BP1L (UniProt A0JNW5) | 0.001 | -0.04 | 0.031 | -0.002 | 0.091 | -0.038 | -0.025 | -0.024 | 0.046 | 0.2
WDR41 (UniProt Q9HAD4) | 0.01 | -0.093 | -0.064 | -0.064 | 0.013 | -0.035 | -0.002 | -0.02 | -0.042 | -0.172
TMEM214 (UniProt Q6NUQ4) | -0.018 | 0.123 | -0.043 | 0.067 | 0.011 | -0.079 | 0.028 | 0.048 | -0.013 | 0.072
TTC4 (UniProt O95801) | 0.046 | -0.001 | 0.017 | 0.029 | 0.032 | -0.025 | 0.061 | 0.134 | -0.028 | 0.108
TNFAIP8 isoform 4 (UniProt O95379) | 0.005 | 0 | 0.122 | -0.099 | 0.019 | -0.073 | -0.076 | -0.046 | -0.016 | -0.046
VPS16 (UniProt Q9H269) | 0.035 | -0.105 | -0.09 | 0.08 | 0.023 | -0.163 | 0.033 | 0.092 | 0.085 | -0.239
UBA1 (UniProt P22314) | 0.127 | -0.338 | 0.091 | 0.017 | -0.014 | -0.068 | 0.066 | 0.148 | -0.031 | -0.11
TUBAL3 (UniProt A6NHL2) | -0.097 | -0.128 | 0.161 | 0.02 | 0.009 | -0.165 | 0 | -0.02 | 0.113 | -0.108
VPS35L (UniProt Q7Z3J2) | 0.054 | -0.128 | -0.043 | 0.186 | 0.033 | 0 | 0.026 | 0.023 | 0.02 | -0.11
WRB (UniProt O00258) | -0.031 | 0.057 | 0.036 | -0.028 | -0.094 | -0.053 | -0.016 | 0.067 | 0.015 | 0.029
TMEM161A (UniProt Q9NX61) | -0.038 | -0.026 | -0.006 | 0.001 | -0.032 | -0.156 | -0.145 | 0.051 | -0.023 | -0.251
TXN2 (UniProt Q99757) | -0.001 | 0.128 | -0.047 | -0.317 (active) | 0.031 | 0.105 | 0.009 | -0.026 | -0.034 | 0.028
WDR47 (UniProt O94967) | -0.024 | 0.048 | 0.024 | -0.003 | 0.109 | 0.09 | -0.052 | -0.011 | -0.034 | 0.025
XPNPEP3 (UniProt Q9NQH7) | 0.06 | -0.013 | 0.011 | -0.001 | 0.059 | -0.033 | -0.034 | 0.034 | 0.065 | -0.046
USP9X (UniProt Q93008) | -0.008 | -0.159 | -0.024 | 0.033 | 0.001 | -0.125 | 0 | 0.053 | 0.016 | -0.058
UXT isoform 2 (UniProt Q9UBK9) | 0.063 | 0.056 | 0.184 | 0.006 | 0.017 | 0.255 | 0.021 | -0.034 | 0.017 | -0.035
WDCP (UniProt Q9H6R7) | -0.018 | 0.079 | -0.046 | -0.024 | -0.007 | 0.047 | 0.094 | 0.084 | 0.005 | 0.032
TRAPPC6B (UniProt Q86SZ2) | -0.008 | 0.024 | 0.111 | -0.069 | 0.044 | -0.045 | 0.014 | -0.014 | 0.025 | 0.014
TRAPPC11 (UniProt Q7Z392) | -0.004 | 0.008 | 0.051 | 0.075 | 0.043 | -0.047 | 0.021 | 0.1 | 0.028 | -0.079
UBC (UniProt P0CG48) | -0.003 | 0.208 | 0.05 | 0.064 | 0.075 | 0.014 | 0.009 | -0.009 | 0.035 | 0.091
TMEM208 (UniProt Q9BTX3) | -0.09 | -0.119 | 0.134 | -0.004 | -0.039 | 0.086 | -0.035 | 0.076 | 0.019 | -0.243
